Source: PubChem BioAssay
HADH2 inh: qHTS Assay for Inhibitors of HADH2 (Hydroxyacyl-Coenzyme A Dehydrogenase, Type II) | recombinant HADH2, NADH fluorescence, beta-hydroxybutyryl-CoA | Potency, µM (top dose mostly 57.1 µM), actives largely listed as inhibitors | 3.4% of 73,000 active; further: nearly all actives have a fitted effect of over 60% in size
Target sequence (Q99714 whole entry, looked up, one chain of several): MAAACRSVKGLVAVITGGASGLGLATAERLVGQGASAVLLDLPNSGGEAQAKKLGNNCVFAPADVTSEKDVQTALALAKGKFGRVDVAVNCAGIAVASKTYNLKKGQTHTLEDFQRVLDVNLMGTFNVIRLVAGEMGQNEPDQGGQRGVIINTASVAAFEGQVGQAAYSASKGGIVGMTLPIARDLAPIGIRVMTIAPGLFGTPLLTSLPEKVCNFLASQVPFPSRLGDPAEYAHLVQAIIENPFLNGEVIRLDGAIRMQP
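Buffer 100 mM Tris-HCl pH 9.0/0.01% Tween-20; HADH2 20 nM; NAD+ 1 mM; beta-hydroxybutyryl-CoA 90 uM (all final). 15 min cpd preincubation, RT.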
AID923: qHTS Assay for Allosteric/Competitive Inhibitors of Caspase-1: Spectroscopic Profiling in AFC Spectral Region. Potency, µM (titrated, usually from 57.5 µM), hits mostly activators. compound fluorescence, AFC spectral region (405/520 nm). 1.1% of 75,000 active
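Titrations up to 57 uM read every 20 sec for 3 min (405/520 nm) with 50 nM caspase 1 and 5 uM Ac-WEHD-AFC, pH 7.5 HEPES buffer. Fluorescence-vs-time intercept gave baseline, scaled against on-plate AFC standard.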
HSD17B inh: qHTS Assay for Inhibitors of HSD17B4, hydroxysteroid (17-beta) dehydrogenase 4; 3-hydroxyacyl-CoA dehydrogenase type-2 (Homo sapiens), Q99714; recombinant HSD17B10, NADH fluorescence kinetic; Potency, µM (doses to about 57.1 µM), most hits filed as inhibitors; 7.6% of 75,000 active;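 further: the protocol describes HADH2 (HSD17B10) and not the HSD17B4 of the title; nearly all actives have a fitted effect of over 70% in size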
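Enzyme plus compound, 15 min room temperature; substrate mix added (NAD+ 1 mM, beta-hydroxybutyryl-CoA 90 uM final); plates read kinetically for NADH fluorescence. HADH2 was His-tagged, E. coli-derived, 20 nM.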
4MU fluor: qHTS Assay for Spectroscopic Profiling in 4-MU Spectral Region. max dye-equivalent concentration, M. compound autofluorescence, 340/450 nm, 4-MU equivalents; stronger effect = higher value. 11% of 59,000 active; in the data active means max dye-equivalent concentration above about 10 nM; inconclusive means mostly about 1.1 nM to 9.6 nM
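Compounds in 100 mM Tris, pH 8.0, incubated 15 min at room temperature, then fluorescence read at 340 nm excitation/450 nm emission. Signal converted to 4-MU dye-equivalent concentration using an on-plate six-point 4-MU standard curve.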
A350 autofl: qHTS Assay for Spectroscopic Profiling in A350 Spectral Region; Compound autofluorescence, 340/450 nm, Alexa 350 dye-equivalents; stronger effect = higher value; max dye-equivalent concentration, M; 11% of 59,000 active; in the data active means max dye-equivalent concentration above about 10 nM; inconclusive means mostly about 1.1 nM to 9.6 nM
CRE-bla Fsk: Cell signaling CRE-BLA (Fsk stim); CHO CRE-bla reporter (cAMP response element driving beta-lactamase), forskolin EC10, beta-lactamase ratio; Potency, µM (top dose mostly 38.2 µM), hits mostly activators; 2.5% of 71,000 active; active means well fitted activation curve with a large enough effect in the signal ratio, with a control signal flat, not every such curve was filed as active; inconclusive means small, poorly fitted or top-dose-only effect, or effect the other way, or a change in a side signal; the % refers to the signal ratio
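Using CellSensor CRE-bla CHO cells in Opti-MEM with 0.5% dialyzed FBS, compounds were titrated with EC10 NKH 477 for 3 h at 37 °C. CCF4 ratio (460/530 nm) gave %Activity; AC50 derived.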
Of the large screens only hits and unclear results are named; the others gave an inactive call; ! = not active in a repeat. Compounds with a hit are over-represented: about 14% of the library has one in this group of screens. Unless noted, the call rests on the fitted dose curve; in most records, active means well fitted curve in the direction sought with a large enough effect; inconclusive means small, poorly fitted or top-dose-only effect, or another doubt; inactive means no such curve, though single readings can be large; an effect the other way counts as inactive or inconclusive.

COc1ccc(Cc2nn3c(-c4ccccc4OC)nnc3s2)cc1	HADH2 inh inconclusive, 4MU fluor inconclusive, A350 autofl 1.3e-08M, CRE-bla Fsk inconclusive
COCC(=O)N1CCC2(CC1)CN(Cc1nccs1)C2	none
FC(F)(F)c1cccc(-n2cccc2/C=N/n2cnnc2)c1	4MU fluor 7.1e-07M, A350 autofl 7.3e-07M (no result: HADH2 inh, AID923, HSD17B inh, CRE-bla Fsk)
COCCNC(=O)CSc1nc2ccccc2c(=O)n1-c1cccc(OC)c1	none
CCOC(=O)CCN1C(=O)[C@H]2[C@H]3[C@H](O)[C@H](O)C/C(=N/OC/C=C(\C)CCC=C(C)C)[C@H]3CC[C@@H]2C1=O	none (no result: 4MU fluor, A350 autofl, CRE-bla Fsk)
CSc1nc(NC2CCCC2)c([N+](=O)[O-])c(NC2CCCC2)n1	none (no result: 4MU fluor, A350 autofl)
Cc1cnc(-c2nnc(N(C)C(=O)C3CCOC3)s2)cn1 (stereo unspecified)	HADH2 inh 25.1µM, HSD17B inh 25.1µM, 4MU fluor inconclusive, A350 autofl inconclusive
N=C(N)CCNC(=O)[C@@H]1CCC(N)=N1	none
COc1ccc2c(=O)c3c(=O)n(Cc4ccco4)c(-c4ccc(C)cc4)nc3oc2c1	HSD17B inh inconclusive, CRE-bla Fsk inconclusive
CCOc1ccc(Nc2nc(Cc3nnc(SCC(=O)NCc4ccco4)n3CC)cs2)cc1	none
COc1ccc(-c2oc3ncnc(NCCCN4CCOCC4)c3c2-c2ccc(OC)cc2)cc1	HADH2 inh inconclusive, HSD17B inh 25µM, 4MU fluor 4.4e-08M, A350 autofl 5.1e-08M, CRE-bla Fsk inconclusive
COC(=O)c1ccc(N2C(=O)c3ccc(OC)c(OC)c3C2=O)cc1	HSD17B inh inconclusive, 4MU fluor 5.7e-08M, A350 autofl 3.8e-08M
COc1cc(C(=O)Nc2nnc(CC(=O)N3CCOCC3)s2)cc(OC)c1OC	CRE-bla Fsk inconclusive
COc1ccc(-c2oc3ncnc(NCCN4CCOCC4)c3c2-c2ccc(OC)cc2)cc1	HSD17B inh 25µM, 4MU fluor 5.3e-08M, A350 autofl 4e-08M
N#Cc1cccc(-c2ccc3ncnc(N4CCNCC4)c3c2)c1	none
COC(=O)NC(c1ccc2ccccc2c1)C(C(C)=O)C(=O)OC (stereo unspecified)	none (no result: 4MU fluor, A350 autofl, CRE-bla Fsk)
CCOc1ccc(-n2cc(C(=O)Nc3cccc(C)n3)c3cc(OC)c(OC)cc3c2=O)cc1	CRE-bla Fsk inconclusive
CS(=O)(=O)Nc1ccccc1C(=O)O	HSD17B inh 31.6µM (no result: 4MU fluor, A350 autofl, CRE-bla Fsk)
c1ccc2[nH]c(CN3CCN(c4ncnc5c4oc4ccccc45)CC3)nc2c1	CRE-bla Fsk inconclusive
COc1cc(-c2nnc3sc(Cc4ccc(Cl)cc4)nn23)cc(OC)c1OC	HADH2 inh 10µM, CRE-bla Fsk 2.5µM
Cc1ccc(-c2nn3c(C)nnc3s2)cc1NC(=O)c1ccc(-c2cccc(Cl)c2)o1	4MU fluor 1.35e-08M, A350 autofl 1.67e-08M, CRE-bla Fsk inconclusive
Cc1cc(O)c(-c2cc(O)c(C)cc2O)cc1O	HADH2 inh 0.4µM, HSD17B inh 1µM, 4MU fluor 2e-08M, A350 autofl 1.5e-08M
COCC(=O)N1CCC2(CC1)CCN(C(=O)Nc1cccc(C#N)c1)CC2	none
CCn1c(N2CCC(Cc3ccccc3)CC2)nc2c1c(=O)[nH]c(=O)n2C	4MU fluor 1.8e-08M, A350 autofl 2.5e-08M, CRE-bla Fsk inconclusive
COc1ccc2c(c1)CCc1cc(C(=O)N3CCN(c4ccc(N5CCOCC5)nn4)CC3)sc1-2	HADH2 inh 31.6µM, HSD17B inh 31.6µM, CRE-bla Fsk inconclusive (no result: 4MU fluor, A350 autofl)
Cc1nn(-c2ccc(F)cc2)c2sc(C(=O)N3CCCCCC3)cc12	A350 autofl inconclusive, CRE-bla Fsk 1µM
COc1ccc(-c2nc3cccc(C)n3c2NCc2ccco2)cc1OC	HADH2 inh 25µM, HSD17B inh inconclusive, 4MU fluor 1.4e-07M, A350 autofl 1.2e-07M
CCOC(=O)CN1CC23C=CC(O2)C(C(=O)NC2CCCCC2)C3C1=O (stereo unspecified)	4MU fluor inconclusive, A350 autofl 1.1e-08M, CRE-bla Fsk inconclusive
O=c1n(Cc2ccccc2)c2cc(Cl)cnc2n1Cc1ccccc1	HSD17B inh 31.6µM, 4MU fluor 1.04e-08M, A350 autofl 1.17e-08M, CRE-bla Fsk inconclusive
Cc1ccc(-c2nn3c(C)nnc3s2)cc1NC(=O)c1ccc(Br)o1	CRE-bla Fsk inconclusive (no result: 4MU fluor, A350 autofl)
COc1ccccc1CN1CCC2(CC1)CCN(C(=O)c1ccco1)CC2	none
N#Cc1nc(-c2cccs2)oc1N1CCN(c2ccccc2)CC1	HSD17B inh 31.6µM, 4MU fluor 2.11e-07M, A350 autofl 1.44e-07M, CRE-bla Fsk inconclusive
CC1=C(C(=O)OCc2ccccc2)C(c2ccc(N3CCOCC3)cc2)NC(=O)N1 (stereo unspecified)	none (no result: 4MU fluor, A350 autofl)
Cc1ccsc1C(=O)OC1CCOC1=O (stereo unspecified)	CRE-bla Fsk inconclusive
Cn1nc(-c2ccc(Cl)cc2)c2cc(C(=O)N3CCC(N4CCCCC4)CC3)sc21	none
CCCOC(=O)C1C2C=C[C@]3(CN(CCc4ccccc4)C(=O)[C@H]13)O2 (stereo partly specified)	4MU fluor 1.9e-08M, A350 autofl 2.5e-08M
Cc1cc(NC(=O)CSc2nc3ccccc3c(=O)n2C2CCCC2)no1	CRE-bla Fsk 12.6µM
N#Cc1nc(-c2ccccc2Cl)oc1NCc1ccco1	HSD17B inh inconclusive, CRE-bla Fsk inconclusive
CCOC(=O)C1=C(CSc2nc3c(cc2C#N)CN(C)CC3)OC(N)=C(C#N)C1c1ccccc1 (stereo unspecified)	4MU fluor 4.71e-08M, A350 autofl 5.54e-08M (no result: HADH2 inh, AID923, HSD17B inh, CRE-bla Fsk)
Cc1nc2n(c(=O)c1CCN1CCC(c3noc4cc(F)ccc34)CC1)CCCC2	4MU fluor 2.07e-08M!, A350 autofl 1.9e-08M!
COc1ccc(NC(=O)Nc2cccs2)cc1OC	HADH2 inh inconclusive, HSD17B inh inconclusive
Cc1cccc(-n2ncc3c(NCCCn4ccnc4)ncnc32)c1	HADH2 inh inconclusive, HSD17B inh 25µM (no result: 4MU fluor, A350 autofl)
COc1ccc(-n2ncc3c(NCc4cccs4)ncnc32)cc1	HSD17B inh 32µM, CRE-bla Fsk inconclusive
Fc1ccc2c(Cl)c(-c3nnc(-c4cccs4)o3)sc2c1	HADH2 inh inconclusive, HSD17B inh inconclusive, 4MU fluor 2e-07M, A350 autofl 2e-07M
CCc1cc2c(=O)c(-c3nc4ccccc4[nH]3)coc2c(CN2CCC(C)CC2)c1O	none (no result: 4MU fluor, A350 autofl)
CCOc1ccc(-c2cc(C(=O)N/N=C/c3ccc(O)c(OC)c3)[nH]n2)cc1	none (no result: 4MU fluor, A350 autofl, CRE-bla Fsk)
N/C(CN1CCCC1=O)=N\O	none
Cn1c(=O)[nH]c(=O)c2c1nc(CN1CCN(c3cccc(Cl)c3)CC1)n2CCc1ccccc1	CRE-bla Fsk 12.6µM
